The results in this text go back to PubChem BioAssay AID624396 (The Scripps Research Institute Molecular Screening Center, 2012).

Calls of active or inactive are those of the source.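 How the source made its calls: active means over 15% of cells apoptotic at 25 µM, or half-maximal dose of 10 µM or lower; inactive means the rest.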

This assay concerns DHL-10. Description: pro-apoptotic nuclear morphology in cancer cells – imaging, DAPI staining, cell line panel, probe, mechanism study for MCL1-BIM inhibitor project, late-stage follow-up (AID 624396). Particulars: cancer cell panel apoptosis.

With `CCN1CCN(C(c2ccc(C(F)(F)F)cc2)c2ccc3cccnc3c2O)CC1` (stereo unspecified), the result was inactive.
